In the supplement of paper PMC11417369:
± gives the standard deviation of the averaged measurements. Whole data set: some 25,000 sequences, median “ln(normalized median fluorescence intensity)” near 7.9, cut for the highest 2% near 11. Many of the other results were omitted from the sample, so the highest values are more common in it than they were.

System: PfAP2-I AP2 domain 3 (GST-tagged)
Assay: gcPBM binding intensity (ln(normalized median fluorescence intensity)); higher = stronger DNA binding
Summary of the method: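 DNA-binding domains from P. falciparum, fused to GST and produced in E. coli, were put on an Agilent 4 × 180k double-stranded probe array for 1 h in 1× PBS holding 1% milk, 0.2 mg/ml BSA, 0.5% salmon testes DNA and 0.03% Triton X-100. Probes were primer-extended, 36 bp long and drawn from intergenic genomic regions, with negative controls included. After Alexa488 anti-GST antibody detection and a 488 nm scan, binding intensity was set as the highest Masliner-normalised natural-log median intensity across replicate spots of either probe orientation.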

Sequence | gcPBM binding intensity (ln)
TACTTTTCTTAAAGATGTACGTTTTAAAAATAAAAT [XGTACX_site14] | 7.81 ± 0.2
AATGTCATCATATTCATATATATTTATTTCTTTTTG [GTGCAC_negctrl_site500] | 7.68 ± 0.57
AAAATTTAATATAATGCACACATAAAAAAAAAATCA [CACACA_site7882] | 11.2 ± 0.76
AAAAAAAGTTGATACTGTACTCGTGCATTATGAATA [XGTACX_site5558] | 11.3 ± 0.57
TTTCTTCGAAATAGAACACTTGTGCAAAATAAGCAA [XGTACX_negctrl_site361] | 9.9 ± 0.23
AATAATTTTTTAAACACACACACATATATATATATA [CACACA_site95] | 9.32 ± 0.28
TAAAAATATTTTCATTGTACATATATATAAATATAT [XGTACX_site1123] | 7.59 ± 0.3
TTTTTTTTTTATTGTACATGCAAAAAATTCCACACA [TGCATGCA_site279] | 8.31 ± 0.32
AATATTGTATATAATAAACACACAATATTAAAAATA [CACACA_site8262] | 7.57 ± 0.39
AAATCAAACTTTGGTGTGCACAAATATATACATATA [GTGCAC_site9986] | 10.545 ± 0.007
CATAATATTAAATCAGTGCAAATATACAGAATAAAT [GTGCAC_site9786] | 10.1 ± 0.17
TTTGAAATATTAAATGCATGTTAAAACATAAAAATG [TGCATGCA_site680] | 7.91 ± 0.73
AAAACAAACAAAAAAAAAAAAAAAAATATCAATCTA [TGCATGCA_negctrl_site203] | 7.01 ± 0.52
CATATTCCCCCCCACACACACACACCCATACATACC [CACACA_site2303] | 11.2 ± 0.44
AAAAAAAAATAATATTGTACACACATAAATTCTTTG [XGTACX_site4315] | 7.51 ± 0.47
TAACTTAATTTTAATGCACACAATTTATATATATAT [CACACA_site6022] | 11.2 ± 0.52
TTTTTGTTATTTTTAGTGCACATTTAAGGGTGTATT | 11.4 ± 0.53
ATATATCATAATAAAAGTACTTATATATTTTATATA [XGTACX_site560] | 7.59 ± 0.33
AACAATTATTTATCTACACACTTTTATGTTATTTAC [CACACA_site9] | 7.88 ± 0.67
TTTCAATTTATCAGTGTGCACAAAAATAAAATAAAA | 10.88 ± 0.028

Sequence | gcPBM binding intensity (ln)
ATTAATGATTTTTGTTGTACATTATTAATTTACATT [XGTACX_site544] | 7.83 ± 0.46
CTATTTTAATATTTTACACACCATGTAAAATATATA [CACACA_site5732] | 7.97 ± 0.28
TGTTTTTCATAGTGCACACATAACCAAAAATAGTAT [CACACA_site3150] | 11.5 ± 0.67
CACTAAAAGAAACACACACACACACCCATATATATA [CACACA_site4151] | 8.44 ± 0.75
ATCTATGATATATACACACACATGTATAAATAAATA [CACACA_site7012] | 7.75 ± 0.47
TACATCATCTATAAGGTGCATTTTAGTTCTATTAAA | 10.3 ± 0.58
TTAACGTAAAATATAGTGCATAGTATCATATTGATA [GTGCAC_site9527] | 9.5 ± 0.099
TTTTTAAAAAAACATACACACAAAAAAAAAAAAAAA [CACACA_site3935] | 8.11 ± 0.67
TTATATTTAGTATATGCACACTTTATGTTTGTTATT [CACACA_site5163] | 9.29 ± 0.21
ATTATTTTATAATTCACACATAAATAAAAAAAAAAT [CACACA_site5290] | 7.76 ± 0.32
GTCATCAAGTATTAAGTGCATTAAAAATAAAATATA | 11.3 ± 0.62
ATATATAACGGGCACACACACATTTACGTATGAATA [CACACA_site1833] | 8.31 ± 0.49
TGAAAAATGTAATGCTCACACATATATATATATATA [CACACA_site5213] | 9.41 ± 0.24
AAAACACAATTTATTACACACATATATTATAGATTA [CACACA_site6780] | 7.61 ± 0.68
ATATATATATATATATGTACTTATAAGGTATATTTA [XGTACX_site3327] | 9.35 ± 0.52
GTTGAAAAAAAAAATGCACACGCATACATATAATAT [CACACA_site8117] | 8.71 ± 0.29
ATATTACAAATATAATGTACAAAATATAAATATGCA [XGTACX_site8106] | 7.62 ± 0.3
AATAAAATAAATATATGTACATATATATAACCATTA [XGTACX_site5549] | 7.59 ± 0.38
TATATATATATATGTATGCACTTTAATTTTATAAGG | 9.85 ± 0.26
TACAATGAAAAAATAACATGCAATTATATTTCTCTT [TGCATGCA_site833] | 8.23 ± 0.74

Sequence | gcPBM binding intensity (ln)
ATATAGATCTACACTGCACACATTTTTAACACTGCT [CACACA_site1882] | 9.04 ± 0.5
ATATATATAACAAAAGTGCATTAAGGGGATGCTATA | 11.5 ± 0.26
ATACTATTTAAATGGGTGCTAAAAATAACAAAAATT | 9.65 ± 0.085
AAATCACATAAAACATAATCAAATGAAATATAATCA [CACACA_negctrl_site123] | 7.38 ± 0.6
GGAAAAAATATATGCACACCCCCCAAAAAAAAAAAA [CACACA_site2222] | 10.6 ± 0.2
TTATAAAAAATTTTAGTGCATATATGATTTATATAT [GTGCAC_site9831] | 10.1 ± 0.33
TTTTTTTTGATATATACACACAATAAATAAATATAA [CACACA_site7400] | 7.78 ± 0.39
ATATGTAGAAGTAATGCACACATATGTATATATATA [CACACA_site8796] | 10.8 ± 0.48
TATAATTTATTAAGGGGTACATATATTTCATGATAA [XGTACX_site5141] | 7.88 ± 0.37
TTAACAAAATTTTTAACACACAAAAAAAAAAAAAAA [CACACA_site1828] | 8.2 ± 0.8
AAATATTATTGACGATGTACTTCTATTCATAAGTAT [XGTACX_site3964] | 7.55 ± 0.5
GTAATTTTTTTCTATACACACATATATATAATATAT [CACACA_site2655] | 8.12 ± 0.58
ATGAATACAAAATTATACAAAATTATCAAAAGTATG [CACACA_negctrl_site1453] | 7.5 ± 0.49
TATTTATAAATATGTGTGCACAATTTATTTTATAAT | 11 ± 0.26
TATTTCAAACTGTTCTCACACACGAAATTAGAAATG [CACACA_site611] | 7.57 ± 0.66
AATATAATATAATGCACACATAAAAAAAAAATCAAA [CACACA_site122] | 11.2 ± 1
AGGATATGCAGACACACACACATATAGATTTATATA [CACACA_site7100] | 7.74 ± 0.55
TATAAGAATGACAAGTGTACATATCAAATATATTAG [XGTACX_site7113] | 7.77 ± 0.38
ATATATATTTTTTAAACACACACATAAATATTTGTG [CACACA_site8936] | 7.97 ± 0.38
